The values below come from PubChem BioAssay AID1903 (Southern Research Specialized Biocontainment Screening …, 2009).

Screen size: about 310,000 compounds; about 1,200 (0.39%) were called active. The list is a sample of the results. Entries with a potency or affinity are not part of this list. A number with no mark means an inactive call. How the calls were made is not given here.

The target in the assay is Large T antigen (Simian virus 40) (UniProt P03070). Description: SV40 large T antigen inhibitors, biochemical (AID 1903). The note with it: SV40 large T antigen ATPase/helicase inhibition assay; at 20 µM; active compounds read high.
Sequence of Large T antigen (Simian virus 40) (P03070 whole entry, looked up): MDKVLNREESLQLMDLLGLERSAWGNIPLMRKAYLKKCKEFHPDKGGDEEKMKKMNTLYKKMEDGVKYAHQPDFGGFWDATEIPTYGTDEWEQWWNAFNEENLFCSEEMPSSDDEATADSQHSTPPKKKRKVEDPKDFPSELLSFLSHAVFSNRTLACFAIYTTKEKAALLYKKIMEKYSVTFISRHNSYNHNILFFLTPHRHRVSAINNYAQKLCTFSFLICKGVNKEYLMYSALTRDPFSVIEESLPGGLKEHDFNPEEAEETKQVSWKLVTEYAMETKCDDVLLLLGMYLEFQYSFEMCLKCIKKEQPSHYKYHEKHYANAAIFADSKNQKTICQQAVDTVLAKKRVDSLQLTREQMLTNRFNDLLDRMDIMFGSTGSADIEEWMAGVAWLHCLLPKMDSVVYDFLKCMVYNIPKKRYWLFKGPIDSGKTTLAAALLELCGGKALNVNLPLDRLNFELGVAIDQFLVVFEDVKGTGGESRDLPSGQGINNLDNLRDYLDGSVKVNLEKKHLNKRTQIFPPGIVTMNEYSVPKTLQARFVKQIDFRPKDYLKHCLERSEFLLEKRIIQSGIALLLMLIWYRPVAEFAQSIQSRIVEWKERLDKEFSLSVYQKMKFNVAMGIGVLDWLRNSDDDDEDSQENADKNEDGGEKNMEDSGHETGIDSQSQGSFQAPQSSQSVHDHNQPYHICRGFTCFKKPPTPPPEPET
By inhibition is commonly meant the relative decrease from the control value, in per cent. As to `O=C(CSc1nnc(-c2cccnc2)n1-c1ccccc1)Nc1ccc2c(c1)OCO2`, the inhibition is 18.3%. For `N#Cc1ccsc1NC(=O)CN1C(=O)NC2(CCCC2)C1=O` the value was 13.3%. For `CCCOc1ccc(N2C(=O)CC(NCC#N)C2=O)cc1` (stereo not drawn) the value was 3.6%. The figure for `Nc1c(-c2ccc(Cl)cc2)cnn1-c1cc(C(F)(F)F)cc(C(F)(F)F)c1` is 10.5%. Turning to `Oc1ccccc1C1=Nc2ccccc2N=C(c2cccs2)C1`, the inhibition is 12.3%. The figure for `O=C(O)C1CC(c2ccccc2)=Nc2ccccc2S1` (stereo not drawn) is 19.3%; for `CCn1cc(S(=O)(=O)CC(=O)Nc2cc(C)ccc2C)c2ccccc21` it is 3.58%. For `CC(=O)c1ccc(OCCCC(=O)NC2CCC(C)CC2)cc1` (stereo not drawn) the value was 23.9%. For `Cc1cccc(-c2noc(CN(C)C(=O)COc3ccccc3)n2)c1`, the inhibition was 13.7%. For `Cc1nn(-c2ccccc2)c(C)c1C(=O)Nc1ccc(N2CCOCC2)cc1`, the inhibition is 26.7%.

For `Cc1nn(-c2ccccc2)c(Cl)c1C(=O)Nc1ccc(N2CCOCC2)cc1`, the inhibition was 9.69%. For `C/C(CC(=O)NCc1ccco1)=N\NC(=O)c1ccc(Cl)cc1Cl` the value was 5.88%.

For `C/C(CC(=O)Nc1ccc(N(C)C)cc1)=N\NC(=O)c1ccc([N+](=O)[O-])cc1`, the inhibition is 22.9%.

As for `C/C(CC(=O)Nc1ccc(N(C)C)cc1)=N\NC(=O)c1ccc(Cl)cc1`, the inhibition was 21.9%. `C/C(CC(=O)Nc1ccc2c(c1)OCCO2)=N\NC(=O)c1ccc([N+](=O)[O-])cc1Cl`: the inhibition was 3.29%. The figure for `Cc1nnsc1C(=O)N1CCCC(N2CCN(c3cccc(C(F)(F)F)c3)CC2)C1` (stereo not drawn) is 12.9%. The figure for `COCC(=O)Nc1ccc2c(c1)OCC(=O)N2Cc1ccccc1F` is 20.2%. The figure for `CC(=O)N1CCN(CC(=O)O)CC1` is 5.47%.

For `Cn1c(N)c(C(=O)Nc2ccccc2)c(=O)[nH]c1=O`, the inhibition is 5.18%.

As to `Cn1c2ccccc2c2cnn(CC(=O)NCCCN3CCN(c4ccccc4F)CC3)c(=O)c21`, the inhibition was 9.9%. Turning to `COc1ccc(OC)c(CCNC(=O)Cn2nc(C)c3c(C)n(-c4ccccc4)nc3c2=O)c1`, the inhibition is 2.47%. For `CCCNC(=O)Cn1sc2nc(C)cc(C)c2c1=O` the value was 8.82%; for `O=C(CCNC(=O)Cn1ccc2ccccc2c1=O)NCCCN1CCN(c2ccccc2F)CC1`, -2.74%. The figure for `Cc1c(Cl)cccc1NC(=O)Cn1cc(C(F)(F)F)cc(Cl)c1=O` is 6.09%; for `Cc1ccc(NC(=O)Cn2sc3nc(C)cc(C)c3c2=O)c(Cl)c1` it is 5.12%; for `O=C(c1cc([N+](=O)[O-])ccc1Cl)N1c2ccccc2Sc2ccccc21` it is 3.02%. With `Cc1cc(C)cc(OCc2nnc(SCC(=O)NC3CC3)n2C)c1`, the inhibition was -1.01%. For `CCOC(=O)N1CCC(N2C(=O)c3ccc(C(=O)NCCOC)cc3C2=O)CC1` the value was 5.99%; for `COc1cccc(NC(=O)Nc2cc(C)ccc2OC)c1`, 2.17%. For `CCCc1cc(=O)oc2cc(C)cc(OCC(=O)NCC(O)c3ccccc3)c12` (stereo not drawn) the value was 12.5%; for `Cc1ccc(N2CC(=O)N(NC(=O)Nc3ccc(Cl)c(Cl)c3)CC2=O)cc1`, 13.8%. The figure for `O=C(CCC(=O)N1CCN(Cc2ccccc2)CC1)Nc1nnc(C2CCCCC2)s1` is 13.1%. Consider `CSCCC(NC(N)=O)C(=O)Nc1cccc(S(=O)(=O)N2CCOCC2)c1` (stereo not drawn), for which the inhibition was 2.59%. For `O=C(CCCOc1ccc(Br)cc1)NNC(=O)c1ccncc1` the value was 26.4%. The figure for `CCc1ccc(NC(=O)c2cc(-c3ccco3)on2)cc1` is 6.38%; for `O=C(CSc1cn(Cc2ccccc2)c2ccccc12)NCc1ccc(F)cc1` it is 6.13%.

As for `C=CCn1c(SCC(=O)N2CCOCC2)nc2scc(-c3ccco3)c2c1=O`, the inhibition was 22.1%. The figure for `C=CCn1c(SCC(=O)NCCCC)nc2scc(-c3ccco3)c2c1=O` is 32.9%; for `C=CCn1c(=S)[nH]c2scc(-c3ccc(C)o3)c2c1=O` it is 7.5%; for `C=CCn1c(=S)[nH]c2scc(-c3cccs3)c2c1=O` it is 9.96%. For `COc1cc(/C=C/[N+](=O)[O-])ccc1OC(=O)/C=C/c1ccc(F)cc1` the value was 17.2%.

With `CC(C)CCN(CCC(C)C)CC(O)Cn1c2ccccc2c(=O)c2ccccc21` (stereo not drawn), the inhibition is 8.16%. For `CC(=O)c1cccc(NC(=S)NC(=O)c2ccccc2C)c1` the value was -10%; for `CC(=O)OCCCCCCCCCCC[N+]1(C)CCCCC1`, 27.6%. Turning to `COC(=O)CCCCCCCCCC[N+]1(C)CCCCC1`, the inhibition was -2.24%.

For `COc1cc([N+](=O)[O-])ccc1NC(=O)Nc1cnccn1`, the inhibition was 13.4%. For `Cc1[nH]n(-c2ccccc2)c(=O)c1C=Nc1ccc2[nH]c(=O)[nH]c2c1` the value was 19.5%; for `Nc1ccc(CCS(N)(=O)=O)cc1`, 2.24%; for `CCc1ccc(S(=O)(=O)NCC(O)COc2ccc(OC)cc2)cc1` (stereo not drawn), 1.57%. For `O=C(Oc1coc(CSc2ncccn2)cc1=O)c1ccccc1[N+](=O)[O-]` the value was 18.4%. The figure for `Cc1ccc2c3c(c(SCC(=O)Nc4nccs4)nc2c1)CCCC3` is -1.03%.

With `Cn1c(-c2ccccc2[N+](=O)[O-])[n+](C)c2ccccc21`, the inhibition is 11.2%. The figure for `Cc1cc(/C=C2\C(=N)N3N=C(CC(=O)N4CCOCC4)SC3=NC2=O)c(C)n1-c1ccccc1` is 11.9%.

In the case of `CCOC(=O)C1CC2CC(C1)CN(C(=O)C1CCCCC1)C2` (stereo not drawn), the inhibition is 1.74%. With `O=[N+]([O-])c1ccccc1N=Nc1ccc(O)cc1`, the inhibition is 16.2%. For `C/C(=N\Nc1ccc([N+](=O)[O-])cc1)c1ccc(O)cc1` the value was 23.8%; for `[O-]/C(=C(\C(=S)NCc1ccco1)[n+]1ccccc1)c1ccccc1Br`, 20.6%. For `CS(=O)(=O)c1ccc(Cl)c(NC(=O)CCNC(=O)c2ccco2)c1` the value was 1.63%.

Regarding `CC(C)c1nnc(NC(=O)CCC(=O)N2CCC(Cc3ccccc3)CC2)s1`, the inhibition is 16.2%. The figure for `CC(C)CN1C(=O)c2ccc(C(=O)Nc3ccccn3)cc2C1=O` is 3.11%; for `C=CCN1CC(c2nc3ccccc3n2CCOc2ccccc2)CC1=O` (stereo not drawn) it is -0.56%. For `CN(C)/N=C/c1ccc(N2CCOCC2)cc1` the value was 16.2%. For the molecule `CN(CC(=O)Nc1ccc(N2CCOCC2)cc1)CC(=O)Nc1ccc(N2CCOCC2)cc1`, the inhibition was 21.6%. The figure for `CN(C)C(CNc1ccc(S(C)(=O)=O)cc1[N+](=O)[O-])Cc1ccccc1` (stereo not drawn) is -5.33%; for `CCOC(=O)/C(C#N)=C/Nc1ccccc1NS(=O)(=O)c1ccc(C)c(C)c1` it is 9.42%; for `COc1cc2c(cc1NC(=S)Nc1cccc3ccccc13)oc1ccccc12` it is 29.9%. For `CNC(=S)Nc1cc2oc3ccccc3c2cc1OC` the value was 18.4%.

In the case of `N#CC(=Cc1ccc(O)cc1)C(N)=C(C#N)C#N`, the inhibition is 8.06%. The figure for `CN(C)/C=C(\C#N)C(N)=C(C#N)C#N` is -3.37%; for `O=C(N/N=C/C1CC=CCC1)c1cc(Br)ccc1O` (stereo not drawn) it is 1.73%; for `CC(=O)O[C@@H]1[C@H]2[C@@H](C[C@@H](C)[C@@H]3C=CC(=O)[C@@]13C)OC(=O)[C@@H]2C` it is 11.5%.

Take `C=C1C(=O)O[C@@H]2C[C@@H](C)[C@@H]3C=CC(=O)[C@@]3(C)[C@@H](OC(C)=O)[C@H]12`: the inhibition is 35.6%. The figure for `CCOc1cc(/C=C(\C#N)C(N)=O)ccc1OCc1c(C)no[n+]1[O-]` is 10.9%; for `COc1ccccc1Oc1ccc(NC(=O)c2ccc(Cl)cc2)cc1` it is 6.92%; for `CS(=O)(=O)c1ccc2nc(N)sc2c1` it is 0.3%. The figure for `CS(=O)(=O)c1ccc(N)cc1` is -0.19%; for `CC(C)OC(=O)NC(Nc1ccccc1C(=O)O)(C(F)(F)F)C(F)(F)F` it is 6.18%; for `Cc1ccc(C(=O)N[C@H](C(=O)Nc2sccc2C(N)=O)C(C)C)cc1` it is -5.98%. Regarding `COc1ccc(OCc2nn3c(-c4cccc(OC)c4)nnc3s2)cc1`, the inhibition was 8.77%. For `O=C(O)c1ccc(/C=C2\SC(=S)N(Nc3ccccc3)C2=O)cc1` the value was 32.2%; for `O=C1/C(=C/c2cccnc2)SC(=S)N1Nc1ccccc1`, 29.5%. The figure for `CC(/C=N/NC(=O)c1sc(N)nc1C)=C\c1ccccc1` is 17.8%. The figure for `O=[N+]([O-])c1ccccc1-c1ccc(/C=N/n2cnnc2)o1` is 14.3%; for `NS(=O)(=O)c1ccc(-c2ccc(/C=C3\C(=O)Nc4cc(Cl)ccc43)o2)cc1` it is -8.34%. As for `CC1=C(C#N)C(=O)NC(=O)/C1=C\c1ccc(-c2cc(C)c(C)cc2[N+](=O)[O-])o1`, the inhibition was 17.5%. Regarding `CC1=C(C#N)C(=O)NC(=O)/C1=C\c1ccc(-c2ccc(C)cc2[N+](=O)[O-])o1`, the inhibition was 33.3%. For `Cc1cc(C(=O)O)ccc1-c1ccc(/C=C2\NC(=O)N(Cc3ccc(F)cc3)C2=O)o1` the value was 37.5%; for `Cc1ccc(-c2ccc(/C=C3/NC(=O)NC3=O)o2)cc1[N+](=O)[O-]`, 28.5%. The figure for `O=C(COc1cccc(NC(=O)c2ccccc2)c1)c1ccccc1` is 5.06%; for `CCN(C(=O)CN1CCOCC1)c1c(N)n(Cc2ccccc2)c(=O)[nH]c1=O` it is 7.23%. As for `Cc1ccc(S(=O)(=O)NCCNC(=O)CN2CCCC2)cc1`, the inhibition is 0.78%. The figure for `CC1(C)CC(=O)N(CC(=O)N2CCN(c3ncccn3)CC2)c2ccccc2S1(=O)=O` is -1.17%; for `O=C(NNc1c(Cl)cccc1Cl)c1c(F)cccc1Cl` it is 9.15%.
